An excerpt weighted towards active compounds, which were near 19% of everything screened.
DT40 TDP1 CPT: qHTS for Inhibitors of human tyrosyl-DNA phosphodiesterase 1 (TDP1): qHTS in cells in presence of CPT | chicken DT40 Tdp1-/-;hTDP1 cells + 20 nM CPT, ATP luminescence, 48 h | Potency, µM (top dose mostly 46.2 µM), for the others: at the highest dose activity change, negative = growth inhibition, most hits filed as inhibitors | 420,000 compounds, 12% hits; also: potency is read from the fitted curve at half-maximal effect; nearly all actives have a fitted effect of over 55% in size
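Chicken DT40 Tdp1-/- cells stably complemented with human TDP1 were seeded at 400 cells/well in medium containing 20 nM camptothecin, exposed to pin-transferred compounds, and grown at 37 °C for at least 48 hr. Viability was read as ATP luminescence.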
HT1080 IDH1KD tx: qHTS for induction of synthetic lethality in tumor cells producing 2HG: qHTS for the HT-1080-IDH1KD cell line. Potency, µM (titrated, usually from 46.1 µM), inactives show at the top dose activity, negative = toxicity, hits mostly cytotoxic. AID 686971, 2013. HT-1080 IDH1 knockdown viability, ATP luminescence, 48 h. 360,000 compounds, 2% hits;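 also: potency is read from the fitted curve at half-maximal effect; 0% = DMSO wells and -100% = cell-free medium wells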
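Assay cells: HT-1080 with IDH1 knockdown, 750 per well, RPMI/5% FBS. Exposure: 48 h at 37 °C following 2 h pre-incubation. Read: CellTiter-Glo luminescence; fitted concentration-response, curve class assigned.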
DT40 TDP1 no CPT: qHTS for Inhibitors of human tyrosyl-DNA phosphodiesterase 1 (TDP1): qHTS in cells in absence of CPT; DT40 Tdp1-/- hTDP1 cells, no CPT, ATP luminescence, 48 h; Potency, µM (top dose mostly 46.2 µM), inactives show at the top dose activity change, negative = growth inhibition, usual class: inhibitors; 420,000 compounds, 15% hits; AID 686978, 2013; also: potency is read from the fitted curve at half-maximal effect; nearly all actives have a fitted effect of over 55% in size
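Stably hTDP1-transfected Tdp1-null chicken DT40 cells were treated with library compounds minus camptothecin and grown for at least 48 hr at 37 °C, after which cellular ATP was quantified by luminescence.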
HT1080-NT tox: qHTS for induction of synthetic lethality in tumor cells producing 2HG: qHTS for the HT-1080-NT fibrosarcoma cell line | 360,000 compounds, 1.6% hits | Potency, µM (highest dose often 46.1 µM), without a hit: top-dose activity, negative = less viability, hits mostly cytotoxic | HT-1080-NT fibrosarcoma viability, CellTiter-Glo ATP luminescence, 48 h | AID 686970, 2013;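 also: NT is the 2HG producing partner of a matched IDH1 knockdown line; potency is read from the fitted curve at half-maximal effect; 0% = DMSO-treated cells and -100% = media-only wells without cells; nearly all actives have a fitted effect of over 55% in size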
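Luminescent CellTiter-Glo readout after 48 hours of compound exposure at 37 degrees C defined viability of HT-1080-NT cells. Activity was normalized to DMSO wells and cell-free media wells; concentration-response curves were fitted and assigned curve classes.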
IL1B secr inh: qHTS for Inhibitors of Inflammasome Signaling: IL-1-beta AlphaLISA Primary Screen. activity change, % at 57.5 µM. 360,000 compounds, 4.7% hits. THP-1 LPS/ATP IL-1B secretion, AlphaLISA, 16 h; stronger effect = lower value; in the data active = activity change below about -50%; inconclusive = mostly about -30% to -49%
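THP-1 cells pretreated 1 hr with compounds (up to 57.5 uM final), then stimulated with LPS (250 ng/mL final) plus ATP (1.25 mM final); secreted IL-1B measured by AlphaLISA after 16 hr, decreased signal indicating inhibition.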
* = called active by the depositor; i = inactive; u = inconclusive; x = no result shown. Unless noted, calls follow the shape of the dose curve; as a rule, active = well fitted curve in the direction sought with a large enough effect; inconclusive = small, poorly fitted or top-dose-only effect, or another doubt; inactive = no such curve, though single readings can be large; an effect the other way counts as inactive or inconclusive. Unless noted, % is scaled to controls: 0 for no effect and ±100 for the full control effect.

SMILES | DT40 TDP1 CPT | HT1080 IDH1KD tx | DT40 TDP1 no CPT | HT1080-NT tox | IL1B secr inh
Cc1cc(-c2csc(NC(=O)c3ccc(S(=O)(=O)N(C)C)cc3)n2)c(C)n1-c1ccccc1 | u | -2% | 18µM* | 0% | 7
Cn1c(=O)c2c(nc(SCC(=O)Nc3ccc(OC(F)(F)F)cc3)n2Cc2cccc(C(F)(F)F)c2)n(C)c1=O | 10µM* | x | 8.2µM* | x | x
Cc1ccc(CN(C)C(=O)CCNC(=O)c2ccc(Cl)cc2)o1 | -27% | -4% | u | -9% | -1
C[C@@H]1COC(=O)[C@H](CC(=O)OC(C)(C)C)C/C=C\C[C@H](CC(=O)N(CCO)Cc2ccccc2)C(=O)N1 | -15% | 2% | -16% | -7% | -4
CCOc1ccc(CCNC(=O)c2cc3cc4ccc(OC)cc4nc3s2)cc1OCC | -45% | x | u | x | x
FC(F)(F)c1cccc(Cc2noc(CN3CCC(c4ccncc4)CC3)n2)c1 | 5.8µM* | -14% | 7.3µM* | -9% | -13
Clc1ccc(-c2csc(Nc3ccccc3)[n+]2Cc2ccco2)c(Cl)c1 | u | u | 23µM* | -2% | -8
Cn1c(=O)c2ncn(C)c2n(C)c1=O | 23% | 14% | -20% | 1% | 30
COc1ccc(CNS(=O)(=O)c2cc(-c3cc(C)no3)ccc2C)cc1OC | -26% | -6% | -21% | -2% | -4
C=CCOc1ccccc1CNc1cccc(F)c1 | u | 0% | -28% | 1% | -5
COc1cc(C(=O)NC2CC(C)(C)NC(C)(C)C2)cc(OC)c1OC | 34% | 19% | 0% | 5% | 13
Cc1ccc(SCC(=O)N2CCN(c3ccccn3)CC2)cc1 | -29% | -9% | -12% | 6% | 23
Cc1cc(NC(=O)C2CCCCC2)n(-c2nc3ccccc3[nH]2)n1 | 23µM* | u | 16µM* | u | -22
NC(=O)C1CCN(C2=C(Cl)C(=O)c3ccccc3C2=O)CC1 | 2.3µM* | 21µM* | 2.9µM* | u | -98*
O=C1NC2(CCC3(CC2)OCCO3)NN1c1ccc(Cl)cc1 | -3% | 6.5µM* | u | u | 1
Nc1ccc(SCC(=O)Nc2cccc([N+](=O)[O-])c2)cc1 | u | -4% | -23% | -3% | -19
O=C(CNC(=O)c1ccccc1Br)NCC(c1ccco1)N1CCCCC1 (configuration not stated) | 1% | 16% | 5% | 10% | -3
O=C1C(=O)N(CCCc2ccccc2)c2ccccc21 | 2.1µM* | 3% | 1.6µM* | 2% | -5
CCO[C@H]1OC(C(=O)N2CCN(Cc3ccc4c(c3)OCO4)CC2)=C[C@@H](C2CCCCC2)[C@@H]1CCCO | 15µM* | -14% | 16µM* | -10% | 5
CNC(=O)c1[nH]cnc1C(=O)NCC(=O)OC(C)(C)C | 1% | 8% | 8% | 9% | 16
Cc1ccc(-n2cnc3cc(C(=O)NCc4ccccc4Cl)ccc32)c(C)c1 | 23µM* | x | 23µM* | x | x

Source: PubChem (National Center for Advancing Translational Sciences (NCATS))
